# Laboratory results from PubChem BioAssay.
# Calls of active or inactive are those of the source.
# How the values were obtained:
# [1] = system: Plasmodium falciparum Sir2 (PF13_0152, Sir2A); test: pfSir2 binders on small-molecule microarrays, primary screen, biochemical, small-molecule microarray, 635 nm fluorescence (AID 1098); conditions: small-molecule microarray binding, fluorescence 635 nm; higher = more signal;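 also: score merges spot fluorescence intensity with its signal-to-noise ratio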
# [2] = small-molecule microarray binders of probe aDKK1, primary screen, biochemical, biotinylated probe, 635/667 nm fluorescence (AID 1099); conditions: higher = more signal;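 also: score merges 667nm spot fluorescence with signal to noise across triplicate slides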
# [3] = small-molecule microarray binders of probe aCHRDL2, primary screen, biochemical, biotinylated probe, 635/667 nm fluorescence (AID 1100); conditions: higher = more signal
# [4] = splicing luciferase reporter signal modulators, primary screen, spliceosome inhibition project, cell-based, HEK293, splice +/- reporter (AID 1101); conditions: luminescence, 24 h, higher = more signal, called active from +8 up or from −8 down;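 also: HEK293 cells carrying a splicing-competent luciferase reporter gene; test concentration not given here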
# [5] = biological target: Fibroblast growth factor 10 (Homo sapiens) (UniProt O15520); test: FGF10 binders on small-molecule microarrays, primary screen, biochemical, small-molecule microarray, 635 nm fluorescence (AID 1102); conditions: FGF10 binding, fluorescence 635 nm, higher = more signal
# Sequence of Fibroblast growth factor 10 (Homo sapiens) (O15520 whole entry, looked up): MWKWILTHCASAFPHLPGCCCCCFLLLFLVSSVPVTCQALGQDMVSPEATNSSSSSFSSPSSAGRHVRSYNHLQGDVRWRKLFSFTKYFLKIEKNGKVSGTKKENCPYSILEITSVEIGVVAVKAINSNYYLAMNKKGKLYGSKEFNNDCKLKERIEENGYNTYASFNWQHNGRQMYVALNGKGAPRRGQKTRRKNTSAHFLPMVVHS
# [6] = system: glycogen synthase kinase-3 (GSK3A per assay name; protocol says GSK3B); test: GSK3 binders on small-molecule microarrays, primary screen, biochemical, small-molecule microarray, 635 nm fluorescence, GSK3A (AID 1103); conditions: small-molecule microarray binding, fluorescence 635 nm; higher = more signal; also: the record names both GSK3A and GSK3B
# [7] = biological target: Epidermal growth factor receptor (Homo sapiens) (UniProt P00533); test: EGFR binders on small-molecule microarrays, primary screen, biochemical, small-molecule microarray, 635 nm fluorescence (AID 1104); conditions: EGFR binding, higher = more signal;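 also: score merges 667 nm emission intensity with spot signal to noise over triplicate slides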
# Sequence of Epidermal growth factor receptor (Homo sapiens) (P00533 whole entry, looked up): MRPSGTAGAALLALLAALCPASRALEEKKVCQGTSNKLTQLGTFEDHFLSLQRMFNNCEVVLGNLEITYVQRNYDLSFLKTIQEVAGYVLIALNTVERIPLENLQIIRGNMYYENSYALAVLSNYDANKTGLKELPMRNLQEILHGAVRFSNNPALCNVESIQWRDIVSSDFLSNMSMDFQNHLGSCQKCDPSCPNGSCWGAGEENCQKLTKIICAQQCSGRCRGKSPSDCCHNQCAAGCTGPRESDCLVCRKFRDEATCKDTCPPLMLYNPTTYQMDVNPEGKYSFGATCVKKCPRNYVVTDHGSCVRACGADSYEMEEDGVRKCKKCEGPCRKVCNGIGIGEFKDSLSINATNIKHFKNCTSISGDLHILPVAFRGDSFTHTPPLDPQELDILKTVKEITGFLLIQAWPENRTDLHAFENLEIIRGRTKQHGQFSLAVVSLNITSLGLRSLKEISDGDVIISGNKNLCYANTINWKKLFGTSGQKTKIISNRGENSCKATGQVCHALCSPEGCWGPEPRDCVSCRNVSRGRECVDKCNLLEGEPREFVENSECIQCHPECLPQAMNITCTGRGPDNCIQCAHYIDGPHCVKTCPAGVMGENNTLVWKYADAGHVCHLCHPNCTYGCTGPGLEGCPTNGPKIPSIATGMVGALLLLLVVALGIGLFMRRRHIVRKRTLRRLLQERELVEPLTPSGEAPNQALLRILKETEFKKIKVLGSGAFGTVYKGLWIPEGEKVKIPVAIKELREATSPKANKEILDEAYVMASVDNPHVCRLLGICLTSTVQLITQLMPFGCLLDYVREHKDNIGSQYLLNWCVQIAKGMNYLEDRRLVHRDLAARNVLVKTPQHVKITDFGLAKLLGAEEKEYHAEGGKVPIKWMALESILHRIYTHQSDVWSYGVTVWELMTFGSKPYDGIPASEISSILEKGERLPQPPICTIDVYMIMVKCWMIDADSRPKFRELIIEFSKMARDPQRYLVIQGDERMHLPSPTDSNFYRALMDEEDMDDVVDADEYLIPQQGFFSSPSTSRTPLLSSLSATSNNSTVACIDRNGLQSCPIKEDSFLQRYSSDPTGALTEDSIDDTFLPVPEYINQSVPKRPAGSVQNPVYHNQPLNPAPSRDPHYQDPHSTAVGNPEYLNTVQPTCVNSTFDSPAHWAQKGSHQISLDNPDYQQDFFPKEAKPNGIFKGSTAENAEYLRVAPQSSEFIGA
# [8] = biological target: Follistatin-related protein 3 (Homo sapiens) (UniProt O95633); test: FSTL3 binders on small-molecule microarrays, primary screen, biochemical, small-molecule microarray, 635 nm fluorescence (AID 1105); conditions: FSTL3 binding, higher = more signal;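 also: score merges emission near 667 nm and signal to noise per printed spot across three slides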
# Sequence of Follistatin-related protein 3 (Homo sapiens) (O95633 whole entry, looked up): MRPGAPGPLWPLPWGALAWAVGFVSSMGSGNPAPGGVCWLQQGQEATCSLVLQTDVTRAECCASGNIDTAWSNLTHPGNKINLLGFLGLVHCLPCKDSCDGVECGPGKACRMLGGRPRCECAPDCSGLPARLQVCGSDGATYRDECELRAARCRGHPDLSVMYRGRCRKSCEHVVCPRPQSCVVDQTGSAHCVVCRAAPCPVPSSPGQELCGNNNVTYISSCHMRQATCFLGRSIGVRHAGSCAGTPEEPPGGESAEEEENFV
# [9] = biological target: Dickkopf-related protein 1 (Homo sapiens) (UniProt O94907); test: DKK1 binders on small-molecule microarrays, primary screen, biochemical, small-molecule microarray, 635 nm fluorescence scan (AID 1106); conditions: DKK1 binding, higher = more signal;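 also: score merges emission near 667 nm with signal to noise over three replicate slides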
# Sequence of Dickkopf-related protein 1 (Homo sapiens) (O94907 whole entry, looked up): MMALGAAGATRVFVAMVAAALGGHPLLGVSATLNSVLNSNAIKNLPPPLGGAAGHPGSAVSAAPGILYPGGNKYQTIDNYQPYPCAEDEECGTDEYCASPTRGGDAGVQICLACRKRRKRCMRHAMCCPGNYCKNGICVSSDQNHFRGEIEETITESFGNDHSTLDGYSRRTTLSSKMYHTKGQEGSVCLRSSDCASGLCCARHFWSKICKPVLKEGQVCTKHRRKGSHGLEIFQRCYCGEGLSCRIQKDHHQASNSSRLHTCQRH
# [10] = system: Inhibin beta A chain (activin A); test: INHBA (activin A) binders on microarrays, primary screen, biochemical, small-molecule microarray, 635 nm fluorescence scan (AID 1107); conditions: small-molecule microarray binding, higher = more signal;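 also: mouse activin A protein probed at 4.33 µg/mL on printed slides; score merges bound-protein fluorescence near 667 nm with spot signal-to-noise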
# [11] = system: Human papillomavirus type 1a protein E7 (residues 44-93); test: HPV1a E7 fragment binders on microarrays, primary screen, biochemical, small-molecule microarray, residues 44-93, 635 nm fluorescence (AID 1108); conditions: small-molecule microarray binding, fluorescence 635 nm; higher = more signal;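 also: E7 fragment applied at 1 µg/mL in TBST for 1 h at 4 C; score combines spot fluorescence with its signal to noise ratio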
# [12] = modulators of HCV replicon luciferase signal, primary screen, HCV replication inhibitor project, Huh7 cells, luciferase reporter (AID 1109); conditions: 48 h, higher = more signal;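 also: huh7 hepatoma cells harbouring a luciferase neomycin HCV replicon reporter; luciferase luminescence as measure of HCV replicon replication; test concentration not given here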
# [13] = biological target: Left-right determination factor 2 (Homo sapiens) (UniProt O00292); test: LEFTY2 binders on small-molecule microarrays, primary screen, biochemical, small-molecule microarray, 635 nm fluorescence scan (AID 1110); conditions: LEFTY2 binding, higher = more signal
# Sequence of Left-right determination factor 2 (Homo sapiens) (O00292 whole entry, looked up): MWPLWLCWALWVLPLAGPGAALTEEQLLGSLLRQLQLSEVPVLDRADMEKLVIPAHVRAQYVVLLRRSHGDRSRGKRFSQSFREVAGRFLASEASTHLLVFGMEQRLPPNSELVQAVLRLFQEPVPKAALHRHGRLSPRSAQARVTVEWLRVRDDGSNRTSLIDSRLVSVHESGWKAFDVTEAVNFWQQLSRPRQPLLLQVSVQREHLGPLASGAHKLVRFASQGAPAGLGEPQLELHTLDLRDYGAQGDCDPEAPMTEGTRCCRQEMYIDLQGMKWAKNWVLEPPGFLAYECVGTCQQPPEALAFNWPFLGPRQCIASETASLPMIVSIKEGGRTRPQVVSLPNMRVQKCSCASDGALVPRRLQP
# [14] = biological target: Calmodulin-1 (Homo sapiens) (UniProt P0DP23); test: CALM1 binders on microarrays, EGTA buffer, profiling panel, biochemical, small-molecule microarray, Cy5-labelled CALM1 (AID 1111); conditions: Cy5-CALM1 binding fluorescence, higher = more signal;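 also: labelled calmodulin applied in Tris saline Tween buffer holding calcium plus EGTA and DTT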
# [15] = biological target: Calmodulin-1 (Homo sapiens) (UniProt P0DP23); test: calcium-bound CALM1 binders on microarrays, profiling panel, artefact control for SMM control-protein annotation, biochemical, small-molecule microarray, Cy5-labelled CALM1, plus calcium (AID 1112); conditions: Cy5-CALM1 binding fluorescence, higher = more signal;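 also: score merges spot fluorescence with signal to noise from triplicate slides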
# [16] = small-molecule microarray binders of probe aWnt5a, primary screen, biochemical, biotinylated probe, 635/667 nm fluorescence (AID 1113); conditions: higher = more signal;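 also: score merges 667 nm fluorescence intensity with signal-to-noise per printed feature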
# [17] = small-molecule microarray binders of probe aShh, primary screen, biochemical, biotinylated probe, 635/667 nm fluorescence (AID 1114); conditions: higher = more signal;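 also: probe is biotin-labelled aShh protein from a stem cell growth factor screen; measures binding of labelled protein to compounds printed on the slide; score merges feature fluorescence at 667 nm with signal-to-noise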
# [18] = small-molecule microarray binders of probe aNog, primary screen, biochemical, biotinylated probe, 635/667 nm fluorescence (AID 1115); conditions: higher = more signal;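 also: probe is biotinylated aNog protein used at 0.15 µg/mL for 1 h at 4 C; z-score combines 667 nm fluorescence of each spot with its signal to noise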
# [19] = biological target: Torsin-1A-interacting protein 1 (Homo sapiens) (UniProt Q5JTV8); test: LAP1 binders from COS7 cell lysate, primary screen, small-molecule microarray, 635/667 nm fluorescence (AID 1116); conditions: COS7-hLAP1 lysate binding, 635 nm fluorescence, higher = more signal
# Sequence of Torsin-1A-interacting protein 1 (Homo sapiens) (Q5JTV8 whole entry, looked up): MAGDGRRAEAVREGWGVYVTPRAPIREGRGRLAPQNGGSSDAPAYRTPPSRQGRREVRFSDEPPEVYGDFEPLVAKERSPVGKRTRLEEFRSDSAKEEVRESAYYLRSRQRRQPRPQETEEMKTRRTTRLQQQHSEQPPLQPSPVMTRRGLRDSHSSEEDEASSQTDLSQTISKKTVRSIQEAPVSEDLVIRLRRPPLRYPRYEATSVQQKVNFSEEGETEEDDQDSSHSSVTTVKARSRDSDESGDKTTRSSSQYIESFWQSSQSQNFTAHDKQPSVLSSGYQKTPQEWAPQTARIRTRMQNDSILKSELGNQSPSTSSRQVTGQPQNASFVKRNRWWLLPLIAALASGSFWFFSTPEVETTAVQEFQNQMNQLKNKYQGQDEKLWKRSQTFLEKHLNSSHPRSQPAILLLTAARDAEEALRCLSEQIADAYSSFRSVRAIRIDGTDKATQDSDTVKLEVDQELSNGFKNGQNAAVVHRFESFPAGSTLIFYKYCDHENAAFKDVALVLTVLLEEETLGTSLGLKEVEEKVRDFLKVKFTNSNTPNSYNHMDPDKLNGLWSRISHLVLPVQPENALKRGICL
# [20] = biological target: Alpha-bungarotoxin (Bungarus multicinctus) (UniProt P60615); test: alpha-bungarotoxin binders on microarray, profiling panel, artefact control for SMM control protein annotation, biochemical, small-molecule microarray, Alexa647 label, 635/667 nm fluorescence (AID 1117); conditions: alpha-BTX-A647 binding fluorescence, higher = more signal
# Sequence of Alpha-bungarotoxin (Bungarus multicinctus) (P60615 whole entry, looked up): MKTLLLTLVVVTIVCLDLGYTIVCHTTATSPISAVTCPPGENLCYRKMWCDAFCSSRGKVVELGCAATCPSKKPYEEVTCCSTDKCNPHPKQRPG
SMILES,composite z-score [1],composite z-score [2],composite z-score [3],z-score [4],composite z-score [5],composite z-score [6],composite z-score [7],composite z-score [8],composite z-score [9],composite z-score [10],composite z-score [11],z-score [12],composite z-score [13],composite z-score [14],composite z-score [15],composite z-score [16],composite z-score [17],composite z-score [18],composite z-score [19],composite z-score [20]
C=C(COC)/C(=C/C[C@@H](OC(C)=O)c1ccc(CO)o1)c1cc(C(=O)OC)ccc1OC,0.403,-0.138,-0.0929,0.36 (inactive),1.17,0.0212,-0.725,-0.185,-0.305,1.08,0.531,-1.45,-0.0379,-0.177,-0.9,-0.096,0.479,0.184,-0.315,0.202
O=C1NC(=O)C2C1C=CC(C(O)c1ccccn1)N2Nc1ccc(Cl)cc1Cl (stereo not given),0.827,0.315,0.717,1.54 (inactive),0.0551,-0.0767,0.107,-0.196,-0.35,0.386,0.553,0.812,0.0905,1.46,0.819,-0.16,0.171,0.383,0.422,-0.0671
COc1cc(CO)cc(I)c1O[C@H]1C=C(C(=O)NCCO)C[C@@H](NCC2CCCCC2)[C@@H]1O,0.587,-0.155,-0.103,-0.47 (inactive),0.536,0.0102,0.151,0.607,0.502,0.328,0.552,-1.58,0.392,-0.11,-0.197,-0.0512,0.0639,-0.319,0.164,0.394
